Shown are actives, neighbours in structure and some others; about 1.1% of the full set was active somewhere.
MEP2-GFP yeast – modulators of TOR pathway MEP2-GFP in S. cerevisiae. S. cerevisiae MEP2-GFP strain, flow cytometry GFP, 3 h; 100% = DMSO control level. GFP response vs DMSO, % at 10 µM. actives 0.51% (n = 330,000). AID 2016;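 active means GFP response versus DMSO above a set limit, roughly screen mean plus 3 SD, cut at about 180% in these data; inconclusive means fewer than 70 cells counted for a yeast strain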;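 further: median GFP fluorescence of the barcode-gated MEP2-GFP cells per well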
RPL19A-GFP yeast – alters RPL19A-GFP fluorescence in TOR pathway yeast screen; S. cerevisiae RPL19A-GFP strain, flow cytometry, 3 h; active compounds read low; percent response vs DMSO, % at 10 µM; actives 0.3% (n = 330,000); AID 2025;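 active means percent response vs DMSO below 50%; inconclusive means fewer than 70 events counted for the yeast strain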;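 further: median channel GFP fluorescence of the barcoded RPL19A-GFP strain; ratio of sample median GFP to plate DMSO average so 100% = DMSO; lower means less RPL19A-GFP as with rapamycin TOR inhibition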
VLA-4 inh – inhibition in a human VLA-4 binding assay; P13612; VLA-4 expressing cells, ligand binding flow cytometry; inhibition, % (about 7 µM as worked out from the volumes in the protocol); actives 0.2% (n = 330,000); AID 2557; in the data active means inhibition above about 50%
AGP1-GFP MLPCN – yeast TOR pathway AGP1-GFP modulation. S. cerevisiae AGP1-GFP multiplex flow cytometry, 3 h; GFP as percent of DMSO wells. GFP response vs DMSO, % at 10 µM. actives 0.02% (n = 320,000);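 active means GFP response relative to DMSO above a set limit, near screen average plus 3 SD, cut at about 150% in these data; inconclusive means fewer than 70 cells counted for the yeast strain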;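 further: median GFP channel fluorescence of the gated AGP1 strain per well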
LAP4-GFP MLPCN – yeast TOR pathway LAP4-GFP modulation. S. cerevisiae LAP4-GFP multiplex, flow cytometry GFP, 3 h; median GFP as percent of DMSO wells. GFP response vs DMSO, % at 10 µM. actives 0.34% (n = 320,000);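 active means GFP response vs DMSO above a set limit, about the screen mean plus 3 SD, cut at about 150% in these data; inconclusive means under 70 cell events counted for the yeast strain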
CIT2-GFP yeast – alters CIT2-GFP fluorescence in TOR pathway yeast screen. actives 0.065% (n = 320,000). GFP response vs DMSO, % at 10 µM. S. cerevisiae CIT2-GFP strain, flow cytometry, 3 h; 100 means same as DMSO wells;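 active means GFP response relative to DMSO above a set limit, near the screen mean plus 3 SD, cut at about 150% in these data; inconclusive means Fewer than 70 cells measured for a yeast strain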;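 further: ratio of well median GFP fluorescence to mean of DMSO wells on the plate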
Starred values were filed as active, the others as inactive; ? = inconclusive; . = no result shown; [ ] = remark or other dose.

SMILES | MEP2-GFP yeast | RPL19A-GFP yeast | VLA-4 inh | AGP1-GFP MLPCN | LAP4-GFP MLPCN | CIT2-GFP yeast
CC(C)C(NC(=O)c1ccccc1F)C(=O)NCCCn1ccnc1 (centres undefined) | 102 | 100 | -11 | 97 | 102 | 109
COc1ccc(N=C2S/C(=C\c3ccc(Cl)c([N+](=O)[O-])c3)C(=O)N2CCN(C)C)cc1 | 104 | 106 | 30 | 101 | 101 | 108
COc1ccc(C(=O)Oc2ccc(/C=N/NC(=O)c3ccccc3OC)cc2[N+](=O)[O-])cc1 | 195* | 102 | 3 | 100 | 117 | 105
O=C(c1cncc(Br)c1)N1CCN(S(=O)(=O)c2ccccc2)CC1 | 234*[may fluoresce violet] | 56 | -4 | ? | 75 | ?
c1ccc(C(c2nnnn2Cc2cccs2)N2CCN(C3CCCC3)CC2)cc1 (centres undefined) | 231*[may fluoresce violet] | 33*[may fluoresce violet] | 18 | ? | 93 | ?
COc1ccc(C(=O)c2ccccc2)cc1 | 109 | 108 | 3 | 101 | 110 | 106
CC(C)(C)Nc1nc(Cl)nc(NC2CCCCC2)n1 | 171 | 42*[may fluoresce violet] | 6 | ? | 74 | ?
COc1ccc(-c2cc(C(F)(F)F)nc(N3CCOCC3)n2)cc1OC | 213* | 81 | 21 | 99 | 186* | 99
Cc1cccc(OCCOC(=O)c2c(-c3ccccc3)noc2C)c1 | 102 | 102 | -6 | 108 | 99 | 106
COc1ccc(NC(=O)Nc2c(O)ccc3ccccc23)cc1 | ? | 22*[may fluoresce violet] | -11 | ? | 96 | ?
COc1ccc(C(=O)[C@@H]2CC[C@](C)(C(=O)O)C2(C)C)cc1 | 89 | 95 | 12 | 78 | 121 | 65
CN1CCN(CCCCOc2ccccc2C=O)CC1 | 104 | 103 | 8 | 93 | 163* | 80
CCc1cc(=O)oc2c(CN3CCCC3)c(O)c(Cl)cc12 | 248* | 33* | 15 | 68 | 83 | 94
CC1(C)Cc2c(cnn2-c2ccc(F)cc2)C(NC(=O)CN2CCCCC2=O)C1 (centres undefined) | 105 | 103 | 0 | 98 | 96 | 100
O=C(NCCc1ccccc1)C(c1ccccc1F)N(C(=O)c1csnn1)C1CC1 (centres undefined) | 217*[may fluoresce violet] | 38*[may fluoresce violet] | 0 | ? | 62 | ?
Nn1c(CSc2ccccn2)nc2ccccc2c1=O | 261*[may fluoresce violet] | 63 | -2 | ? | 57 | ?
CN1/C(=C\C(=O)c2cccs2)C(C)(C)c2ccccc21 | 95 | 96 | . | 94 | 109 | 84
COc1cccc2cc(C(=O)N3CCCCCCC3)c(=O)oc12 | 104 | 102 | -5 | 94 | 96 | 99
O=C1C=C(O)c2cccc(O)c2C1=O | 96 | 95 | -24 | 95 | 105 | 87
O=C(c1cncc(Br)c1)N1CCN(S(=O)(=O)c2ccccc2C(F)(F)F)CC1 | 111 | 109 | 6 | 102 | 112 | 108
CCCNC(=O)Cn1sc2nc(C)cc(C)c2c1=O | 90 | 91 | 2 | 103 | 105 | 85
CC1(C)CC(=O)C=C(c2ccc(I)cc2)C1 | 102 | 97 | 0 | 93 | 109 | 91
COc1ccccc1N1CCN(C(=O)C(Sc2ccccc2)c2ccccc2)CC1 (centres undefined) | 261*[may fluoresce violet] | 40*[may fluoresce violet] | 5 | . | 93 | ?
Cc1ccc(N(CC(=O)NC(C)(C)C)C(=O)CCC(=O)Nc2nccs2)c(C)c1 | 110 | 110 | 9 | 111 | 100 | 103
CC(OC(=O)C1CC1)C(=O)Nc1cc(Cl)cc(Cl)c1 (centres undefined) | 108 | 98 | 0 | 99 | 92 | 97
SMILES | MEP2-GFP yeast | RPL19A-GFP yeast | VLA-4 inh | AGP1-GFP MLPCN | LAP4-GFP MLPCN | CIT2-GFP yeast
CCOC(=O)C1=C(N)OC2=C(C(=O)CCC2)C1c1cccnc1 (centres undefined) | 295*[may fluoresce violet] | . | 2 | ? | 81 | ?
O=C(O)c1cccc(NC(=O)c2ccc3c(c2)C(=O)N(c2ccccc2)C3=O)c1 | 376*[may fluoresce violet] | 86 | -17 | ? | 50 | ?
CN(C)c1ccc(/C=C/c2ccc3ccccc3n2)cc1 | 109 | 102 | -101 | 82 | 100 | 84
O=C(NCc1ccccc1)c1cc2ccc(O)cc2oc1=O | 99 | 96 | 11 | 94 | 95 | 95
Cc1nnc(SCC(=O)N(C)C2CCS(=O)(=O)C2)n1Cc1ccccc1 (centres undefined) | 269*[may fluoresce violet] | 27*[may fluoresce violet] | 9 | ? | 82 | ?
Cc1ccc(S(=O)(=O)NCc2ccccc2)cc1C(=O)NC1CCC(C)CC1 (centres undefined) | 100 | 102 | -11 | 99 | 93 | 99
COCc1nnc(NC(=O)C2CCN(C(=O)c3ccco3)CC2)s1 | 968*[may fluoresce violet] | 57 | 0 | 19 | 113 | ?
Cc1nc(N)sc1-c1csc(Nc2ccc(Cl)cn2)n1 | 95 | 91 | -10 | 96 | 164* | 93
COC(CNC(=O)c1cccnc1)OC | 96 | 101 | -6 | 100 | 87 | 102
Cc1c(CC(C)C)nc(N)c(C#N)c1-c1ccccc1 | 350* | 67 | 0 | 29 | 102 | 123
COc1cccc(OCc2cc(C(=O)N3CCN(c4ccccc4OC)CC3)no2)c1 | 92 | 89 | -4 | 91 | 97 | 93
O=C(c1ccc([N+](=O)[O-])o1)N1CCN(c2nc3ccc(F)cc3s2)CC1 | 96 | 93 | 3 | 90 | 163* | 78
CCN1C(=NCCCOC(C)C)N[C@@H](CCc2ccccc2)[C@H](C(=O)NCCCOC(C)C)[C@H]1C | 97 | 108 | -28 | 100 | 91 | 91
CCOC(=O)c1cc(S(=O)(=O)N2CCN(C(=O)OCC)CC2)cn1C | 200* | 95 | 13 | 27 | 86 | 95
CCCOc1ccc(-c2c(C(=O)N/N=C/C3CCCCC3)nnn2-c2nonc2N)cc1 | 148 | 27*[may fluoresce violet] | 8 | ? | 77 | ?
CCOC(=O)c1cc2c(=O)n3cccc(C)c3nc2n(CCCOC)c1=NC(=O)c1cccnc1 | 104 | 97 | -5 | 102 | 96 | 100
CCOC(=O)c1ccc(NC(=O)Nc2ncccc2C)cc1 | 101 | 111 | 1 | 93 | 99 | 81
CCn1c(O)c(N=NC(=O)CNc2cccc(C)c2)c2ccccc21 | 525*[may fluoresce violet] | 74 | -2 | 15 | 90 | ?
O=C(CCN1C(=O)C2CC=C(Cl)CC2C1=O)NCc1ccccc1 (centres undefined) | 206*[may fluoresce violet] | ? | -2 | ? | ? | ?
Oc1c(C(c2ccccn2)N2CCCCC2)cc(Cl)c2cccnc12 (centres undefined) | 95 | 100 | 33 | 98 | 116 | 96
COc1ccccc1NC(=S)N1CCC(c2nc3cc(C)c(C)cc3[nH]2)CC1 | 300*[may fluoresce violet] | 59 | 11 | ? | 98 | ?
